Bioassay records (PubChem)
G9a inh: qHTS Assay for Inhibitors of Histone Lysine Methyltransferase G9a; Histone-lysine N-methyltransferase EHMT2 (Homo sapiens), Q96KQ7; Potency, µM (doses to about 102 µM), for the others: at the highest dose activity, negative = inhibition, usual class: inhibitors; hit rate 8.8% among 350,000; G9a H3K9 monomethylation, AlphaScreen, 2 h; also: % is scaled to controls: 0 for no effect and ±100 for the full control effect; nearly all actives have a fitted effect of over 75% in size
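Step 1: enzyme (final 20 nM) with compound, 15 min RT. Step 2: substrate peptide 500 nM and SAM 20 uM, 2 h RT. Step 3: anti-H3K9me1 antibody and AlphaScreen beads, 10 min, then plate read.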
VDR inhibitor: Inhibitors of the vitamin D receptor (VDR): qHTS; Potency, µM, for the others: max response, negative = inhibition, usual class: inhibitors; hit rate 0.93% among 400,000; VDR-SRC2-3 peptide fluorescence polarization, 2 h; also: % is scaled to controls: 0 for no effect and ±100 for the full control effect
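Fluorescence polarization assay of small-molecule disruption of VDR binding to coregulator peptide SRC2-3. Compounds and controls pin-transferred, then read after 2 h incubation at ambient room temperature.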
ALOX12 inh: Primary qHTS assay for inhibitors of human arachidonate 12S-lipoxygenase (ALOX12): Round 2; Polyunsaturated fatty acid lipoxygenase ALOX12 (Homo sapiens), P18054; purified 12hLO, xylenol orange hydroperoxide absorbance; Potency, µM (doses to about 108 µM), without a hit: top-dose activity change, negative = inhibition, usual class: inhibitors; hit rate 1.1% among 580,000; also: % is scaled to controls: 0 for no effect and ±100 for the full control effect
Target sequence (P18054 whole entry, looked up): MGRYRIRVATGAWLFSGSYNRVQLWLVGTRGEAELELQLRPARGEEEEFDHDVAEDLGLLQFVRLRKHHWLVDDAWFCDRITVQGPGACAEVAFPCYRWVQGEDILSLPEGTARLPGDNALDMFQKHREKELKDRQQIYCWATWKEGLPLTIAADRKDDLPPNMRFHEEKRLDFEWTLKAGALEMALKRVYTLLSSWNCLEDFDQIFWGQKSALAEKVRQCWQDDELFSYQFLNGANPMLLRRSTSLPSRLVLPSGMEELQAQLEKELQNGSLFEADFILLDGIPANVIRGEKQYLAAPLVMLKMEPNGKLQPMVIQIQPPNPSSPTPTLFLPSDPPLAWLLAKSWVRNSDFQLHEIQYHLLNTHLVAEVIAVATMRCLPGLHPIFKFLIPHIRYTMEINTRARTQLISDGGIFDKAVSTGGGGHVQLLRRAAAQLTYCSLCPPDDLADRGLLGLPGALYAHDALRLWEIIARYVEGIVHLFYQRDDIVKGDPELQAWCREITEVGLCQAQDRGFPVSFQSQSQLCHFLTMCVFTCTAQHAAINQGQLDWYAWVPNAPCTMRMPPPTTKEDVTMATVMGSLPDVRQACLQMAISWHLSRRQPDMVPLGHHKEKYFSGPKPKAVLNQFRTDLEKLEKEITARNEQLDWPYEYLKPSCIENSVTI
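Purified human 12hLO (150 nM final) in 25 mM Hepes, 0.01% Triton X-100, pH 7.0 was preincubated 15 min at room temperature with compound. Then 40 uM arachidonic acid was added, 30 min. Hydroperoxide was read by Fe-XO absorbance ratio 573/405 nm.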
Sfp PPTase inh: qHTS Assay for Inhibitors of Bacillus subtilis Sfp phosphopantetheinyl transferase (PPTase); 4'-phosphopantetheinyl transferase ffp (Bacillus subtilis), Q9F4F7; hit rate 3.5% among 310,000; AID 1490, 2009; Potency, µM, without a hit: largest response in the series, negative = inhibition, hits mostly inhibitors; Biochemical Sfp PPTase activity, qHTS;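 also: the enzyme is Sfp with the accession as filed and its product quenches rhodamine fluorescence; 0% = enzyme reaction without inhibitor and -100% = no enzyme wells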
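Compounds were incubated with enzyme (final 15 nM) for 15 min at room temperature before substrate addition started the reaction. Fluorescence at 525 nm excitation, 598 nm emission was recorded immediately and after 30 minutes.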
GRP78 ERSR act: qHTS for Inducers of the Endoplasmic Reticulum Stress Response (ERSR) in Human Glioma: qHTS | U87-MG GRP78 promoter luciferase reporter, 16 h | Potency, µM, for the others: at the highest dose activation, usual class: activators | hit rate 0.02% among 420,000; also: series mostly up to about 76 µM; % of control where 0% means no effect; nearly all actives have a fitted effect of over 35% in size
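Stably transfected U87-MG human glioma cells carrying a GRP78-based luminescent sensor were seeded at 1000 cells/well, pin-dosed with compounds and incubated 16 h. Luciferase reagent was then added, and end-point luminescence was read after 10 min at room temperature.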
* marks the source's active call; other numbers are inactive results; u = inconclusive; x = no result shown; ! = not confirmed by another sample; [ ] = another dose, or the depositor's remark. This is one part of a sample in which hits are shown more often than they occur. Calls follow the shape of the dose curve; as a rule, active = well fitted curve in the direction sought with a large enough effect; inconclusive = small, poorly fitted or top-dose-only effect, or another doubt; inactive = no such curve, though single readings can be large; an effect the other way counts as inactive or inconclusive. Potency is read from the fitted curve at half-maximal effect.

SMILES | G9a inh | VDR inhibitor | ALOX12 inh | Sfp PPTase inh | GRP78 ERSR act
CCNC(=O)Cn1c(CO)cnc1SCC(=O)Nc1c(C)cc(C)cc1C | x | x | -30% | x | x
Cc1cc(/C=C2\C(=N)N3N=C(S(C)(=O)=O)SC3=NC2=O)c(C)n1Cc1ccccc1 | 45µM* | -3% | u | 45µM* | 1%
CC(=O)OCC1=C(C(=O)O)N2C(=O)C(NC(=O)C(C)Cn3nc(C)c(Cl)c3C)C2SC1 (configuration not stated) | 40µM* | -31% | u | -10% | -4%
Cn1c(SCC(=O)N2CCOCC2)nnc1-c1ccncc1 | -12%[59 µM] | 2% | -2% | 14% | 0%
CN1C(=O)/C(=C2\SC(=S)N(CCCCCC(=O)O)C2=O)c2ccccc21 | -27% | -9% | -3% | 18% | -3%
COC(=O)c1ccc(NC(=O)C2=Cc3ccccc3OC=C2)cc1 | x | x | -10% | x | x
CNC(=O)[C@@]1(C)C=C[C@@H](Cc2ccccc2)N1C(C)=O | x | x | x | 15% | x
Cn1cccc1CNC(=S)Nc1cc(F)cc(F)c1 | -48% | -9% | 7% | -10% | 0%
COc1ccc(N2CCN(CC(=O)c3ccc(O)c(C)c3O)CC2)cc1 | 40µM* | 2% | -12% | 4% | -1%
CCOc1c(Cl)cc(CNCc2ccncc2)cc1OC | 56µM* | 11% | -3% | 21% | 1%
Cc1ccc(N/N=C/c2cccnc2)cc1 | u | -3% | 40µM* | -15% | 6%
Cc1ccccc1OC(C)C(=O)Nc1ccc2c(c1)OCO2 (configuration not stated) | 16% | -6% | -1% | 6% | 0%
O=C(c1ccco1)N(Cc1cccnc1)Cc1cc2ccccc2[nH]c1=O | x | x | 2% | x | x
Cc1cc(C)nc(NS(=O)(=O)c2ccc(NC(=O)c3ccc(S(=O)(=O)N4CC(C)OC(C)C4)cc3)cc2)n1 (configuration not stated) | 8.9µM* | -2% | -6% | -6% | -4%
CCN(Cc1ccncc1)C(=O)c1c(OCC2CC2)cc(=O)n2c1CCCCC2 | x | x | 84% | x | x
CN(CC(=O)NC(C)(C)C)Cc1ccc(C#N)cc1 | x | x | 49% | x | x
Cc1cc(C)c(NC(=O)CCc2ncc(-c3ccccc3)o2)c(C)c1 | x | x | 16% | x | x
Cc1ccc(C)c(NCC(O)c2ccccc2)c1 (configuration not stated) | 71µM* | 20% | 0% | 25% | 1%
Cc1ccc(C(=O)Nc2ccc(S(=O)(=O)Nc3cnc4ccccc4n3)cc2)cc1 | 50µM* | 1% | u | 16% | 15%
Fc1ccc(-c2csc(=S)[nH]2)cc1 | u | 79µM* | 7.9µM*! | 11µM* | -1%
O=C(CN1CCCCCC1)Nc1ccc(Br)cc1 | -8%[12.7 µM] | 0% | 6% | 3% | -1%
COC(=O)CNC(=O)c1nc(-c2ccc(F)cc2)c2cnccn12 | x | x | 17%[176 µM] | x | x
O=c1cc(-c2cccc(O)c2O)oc2ccccc12 | x | x | x | 79µM* | -1%
O=C(NCc1ccc(Cl)cc1)c1ccc(CNc2c(N3CCCC3)c(=O)c2=O)cc1 | 1% | -13% | u | -1% | -6%
C=CCNC(=S)/C(=C(\[O-])c1ccc(Cl)cc1)[n+]1ccccc1 | x | -1% | 110% | 8.9µM* | 2%
SMILES | G9a inh | VDR inhibitor | ALOX12 inh | Sfp PPTase inh | GRP78 ERSR act
Cc1ccc(Nc2ncnc(N)n2)cc1 | 71µM* | -16% | 2% | 2% | 0%
CCn1c(COc2ccc(OC)cc2)nnc1SC(C)C(=O)Nc1ccc2c(c1)OCO2 (configuration not stated) | x | x | 12% | x | x
Clc1cccc(OCCN2CCN(CCOc3cccc(Cl)c3)CC2)c1 | u | 16% | u | -7% | -4%
Cc1cccnc1NC(=O)c1ccc(Br)o1 | -5% | 5% | -15% | x | -1%
Cc1cnc2c(S(=O)(=O)N(C)CC(=O)Nc3cccc(C)c3C)cccc2c1 | x | x | -34% | x | x
Cc1ccc(S(=O)(=O)N2CCOCC2)cc1NC(=O)CNCc1ccccc1Cl | 18µM* | -11% | u | x | -1%
Cc1ccc(C(C)C)cc1OCCOCCN1CCCC1 | 13µM* | -6% | u | -5% | -7%
Cc1ccccc1CC(=O)Nc1cc(S(=O)(=O)N2CCCCC2)ccc1N1CCN(C)CC1 | x | x | 6% | x | x
Cc1ccc(C(=O)N(Cc2ccccn2)C2CC2)s1 | x | x | -16% | x | x
CCCc1cc(Nc2cccc(OC)c2)n2ncnc2n1 | -32%[59 µM] | -16% | -16% | 3% | -3%
CCOc1ccc(-n2c(-c3ccccc3)nnc2-c2ccccc2)cc1 | 9% | -15% | 0% | -1% | -7%
O=C1[C@@H]2C[C@@H](CN2C(=O)c2cncnc2)Oc2ccccc2N1Cc1ccc(OC(F)(F)F)cc1 | x | x | 48% | x | x
CSc1ccccc1NC(=O)CN(C)CC(=O)Nc1ccccc1F | 3.5µM* | -9% | 7% | -29% | -3%
NC(=O)c1ccc(Cc2ncc(C(F)(F)F)cc2Cl)s1 | -46%[59 µM] | 2% | u | -5% | -2%
COC(=O)COc1ccc2c(c1)O/C(=C\c1ccco1)C2=O | 25µM* | -29% | u | 56µM* | 2%
C=CCn1c(SCC(=O)c2ccc(O)c(O)c2)nnc1-c1cccc(C)c1 | u | -15% | 8.9µM* | x | 2%
CCOc1cc(C#N)c(NC(=O)c2ccc(C(C)(C)C)cc2)cc1OCC | x | x | -21% | x | x
Cc1cccc2sc(NNC(=O)c3cc(=O)c4ccccc4o3)nc12 | x | u | 32µM* | 45µM* | -6%
CN1CCN(CCCCC(=O)c2ccccc2)CC1 | u | 6% | -22% | 8% | -3%
